These results are taken from PubChem BioAssay (EPA / NIEHS).

Where “and” joins values, the source holds several entries; their conditions need not be identical. Equal values may be shown once. The source holds several records for some structures; these can differ, active in one and inactive in another. Calls of active or inactive are those of the source. Rule for the calls: active = hit-call score of the fitted dose curve at least 0.9, where 1 is the maximum; inactive = score below 0.9.

Assay [1] in a line: BSK_MyoF_SRB: Viability Assessment in the BioMAP Diversity Plus: MyoF Assay (AID 2284267).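 Note: total protein by SRB absorbance in parallel cultures as cytotoxicity measure; cells assessed 24 h after compound addition.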 The following applies: primary human lung fibroblasts. An outline of the steps: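 Lung fibroblast cultures, 24 h post-dose; fix 10% TCA, stain 0.1% SRB, read 560 nm. Signal = total protein as cytotoxicity measure; fitted relative to DMSO negative control.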
Read-out in assay [2]: Matrix Metallopeptidase 1 (MMP1), MMP1 (gene 4312)
Put plainly: BSK_MyoF_MMP1: BioMAP Diversity Plus: MyoF Assay for Matrix Metallopeptidase 1 (MMP1) Biomarker Activity (AID 2284268). Conditions: primary human lung fibroblasts. An outline of the steps: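 MMP1 measured by ELISA 24 h after dosing primary human lung fibroblasts; cytotoxicity checked in parallel cultures by sulforhodamine B total-protein staining read at 560 nm.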

Read-out in assay [3]: TIMP metallopeptidase inhibitor 1 (TIMP1), TIMP1 (gene 7076)
The experiment in a line: BSK_MyoF_TIMP1: BioMAP Diversity Plus: MyoF Assay for TIMP metallopeptidase inhibitor 1 (TIMP1) Biomarker Activity (AID 2284269). The following applies: primary human lung fibroblasts. Summed up:
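ELISA read-out of TIMP-1 from primary human lung fibroblast cultures 24 h after compound dosing; gain of signal relative to DMSO vehicle baseline defines activity.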

Read-out in assay [4]: Matrix Metallopeptidase 3 (MMP3), MMP3 (gene 4314)
Put plainly: BSK_BF4T_MMP3: BioMAP Diversity Plus: BF4T Assay for Matrix Metallopeptidase 3 (MMP3) Biomarker Activity (AID 2284271). The following applies: primary human bronchial epithelial cells with fibroblasts. An outline of the steps:
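MMP-3 level read by ELISA after 24 h chemical exposure of bronchial epithelial cell/dermal fibroblast co-cultures, fitted upward relative to DMSO. Parallel cultures stained with 0.1% SRB after TCA fixation gauge overt cytotoxicity.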

Read-out in assay [5]: Plasminogen Activator Inhibitor-1 (PAI1), SERPINE1 (gene 5054)
The experiment in a line: BSK_BF4T_PAI1: BioMAP Diversity Plus: BF4T Assay for Plasminogen Activator Inhibitor-1 (PAI1) Biomarker Activity (AID 2284273). The following applies: primary human bronchial epithelial cells with fibroblasts. Summed up:
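PAI-1 levels quantified by ELISA 24 h post-dosing in bronchial epithelial cell plus dermal fibroblast cultures. Signal gain referenced to DMSO baseline. Sulforhodamine B total-protein staining of parallel wells checked cytotoxicity.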

A short description of assay [6]: BSK_BF4T_SRB: Viability Assessment in the BioMAP Diversity Plus: BF4T Assay (AID 2284274).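 For AC50: measured 24 h after compound addition.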 The following applies: primary human bronchial epithelial cells with fibroblasts. An outline of the steps: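 Cytotoxicity measured as total protein: cells fixed with 10% TCA, stained with 0.1% SRB, read at 560 nm. Bronchial epithelial/dermal fibroblast co-culture, 24 h after dosing, with positive-direction fitting relative to DMSO.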

Read-out in assay [7]: Interleukin-8 (IL8), CXCL8 (gene 3576)
Put plainly: BSK_IMphg_IL8: BioMAP Diversity Plus: IMphg Assay for Interleukin-8 (IL8) Biomarker Activity (AID 2284277). Conditions: primary human endothelial cells with macrophages. An outline of the steps: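 IL-8 levels were measured by ELISA 24 h after dosing in primary human venular endothelial cell–macrophage cultures, referenced to DMSO; parallel SRB staining monitored overt cytotoxicity.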

Read-out in assay [8]: Intercellular Adhesion Molecule 1 (ICAM1), ICAM1 (gene 3383)
Put plainly: BSK_BE3C_ICAM1: BioMAP Diversity Plus: BE3C Assay for Intercellular Adhesion Molecule 1 (ICAM1) Biomarker Activity (AID 2284278).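 For outcome: cell-surface ICAM-1 protein level quantified by ELISA.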 Conditions: primary human bronchial epithelial cells. Summed up:
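ELISA read-out of ICAM-1 on human lung bronchial epithelial primary cells, 24 h post-dosing; positive-direction curve fit, DMSO = baseline. SRB total-protein staining of parallel cultures flagged overt cytotoxicity.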

Read-out in assay [9]: Interferon-inducible T-cell alpha chemoattractant (ITAC), CXCL11 (gene 6373)
Put plainly: BSK_BE3C_ITAC: BioMAP Diversity Plus: BE3C Assay for Interferon-inducible T-cell alpha chemoattractant (ITAC) Biomarker Activity (AID 2284279). Conditions: primary human bronchial epithelial cells. Summed up:
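ELISA read-out of I-TAC after 24 h chemical dosing of human lung primary bronchial epithelial cells; gain-of-signal fit vs DMSO baseline. Parallel SRB total-protein staining (0.1% SRB, 10% TCA fixation, 560 nm) assessed cytotoxicity.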

Read-out in assay [10]: Interleukin-8 (IL8), CXCL8 (gene 3576)
The experiment in a line: BSK_BE3C_IL8: BioMAP Diversity Plus: BE3C Assay for Interleukin-8 (IL8) Biomarker Activity (AID 2284280). The following applies: primary human bronchial epithelial cells. An outline of the steps:
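Primary human bronchial epithelial cells (BE3C system) were exposed to test chemical for 24 h, and IL-8 levels were then measured by ELISA. Activity was fitted in the positive (gain-of-signal) direction against a DMSO negative-control baseline.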

Read-out in assay [11]: Epidermal growth factor receptor (EGFR), EGFR (gene 1956)
The experiment in a line: BSK_BE3C_EGFR: BioMAP Diversity Plus: BE3C Assay for Epidermal growth factor receptor (EGFR) Biomarker Activity (AID 2284281). The following applies: primary human bronchial epithelial cells. An outline of the steps: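 Human primary bronchial epithelial cells were exposed to compound for 24 h, and cell-surface EGFR was then quantified by ELISA. Activity was fitted in the positive direction against the DMSO vehicle baseline.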

Read-out in the next assay: KRT18 (gene 3875)
The experiment in a line: BSK_BE3C_Keratin818: BioMAP Diversity Plus: BE3C Assay for Keratin 818 Biomarker Activity (AID 2284282). The following applies: primary human bronchial epithelial cells. Summed up:
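ELISA read-out of Keratin 8/18 in BE3C human bronchial epithelial cultures, 24 h post-dosing; positive-direction fit vs DMSO baseline.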

Read-out in assay [12]: Matrix Metallopeptidase 9 (MMP9), MMP9 (gene 4318)
The experiment in a line: BSK_BE3C_MMP9: BioMAP Diversity Plus: BE3C Assay for Matrix Metallopeptidase 9 (MMP9) Biomarker Activity (AID 2284283). The following applies: primary human bronchial epithelial cells. Summed up:
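Cells were dosed, incubated 24 h, then assayed for MMP-9 by ELISA; activity was fitted upward against DMSO. The system used human lung primary bronchial epithelial cells, with SRB total-protein staining run alongside for cytotoxicity.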

Read-out in assay [13]: Plasminogen activator inhibitor-1 (PAI1), SERPINE1 (gene 5054)
The experiment in a line: BSK_CASM3C_PAI1: BioMAP Diversity Plus: CASM3C Assay for Plasminogen activator inhibitor-1 (PAI1) Biomarker Activity (AID 2284284). The following applies: primary human coronary artery smooth muscle cells.

Read-out in assay [14]: Monocyte Chemoattractant Protein-1 (MCP1), CCL2 (gene 6347)
Put plainly: BSK_hDFCGF_MCP1: BioMAP Diversity Plus: hDFCGF Assay for Monocyte Chemoattractant Protein-1 (MCP1) Biomarker Activity (AID 2284285). Conditions: primary human foreskin fibroblasts. Summed up:
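MCP-1 ELISA readout was taken 24 hours after dosing primary human dermal fibroblasts in the hDFCGF system, with DMSO as baseline. Parallel sulforhodamine B staining of total protein tracked overt cytotoxicity.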

Read-out in assay [15]: Vascular cell adhesion molecule 1 (VCAM1), VCAM1 (gene 7412)
Put plainly: BSK_IMphg_VCAM1: BioMAP Diversity Plus: IMphg Assay for Vascular cell adhesion molecule 1 (VCAM1) Biomarker Activity (AID 2284286). The following applies: primary human endothelial cells with macrophages. Summed up:
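ELISA read-out of VCAM-1 on venular endothelial cell/macrophage co-cultures at 24 h post-treatment, with DMSO as baseline and positive-direction fitting. Parallel sulforhodamine B total-protein staining (560 nm) served as the overt cytotoxicity measure.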

Read-out in assay [16]: urokinase Plasminogen Activator (uPA), PLAU (gene 5328)
Put plainly: BSK_BF4T_uPA: BioMAP Diversity Plus: BF4T Assay for urokinase Plasminogen Activator (uPA) Biomarker Activity (AID 2284275). The following applies: primary human bronchial epithelial cells with fibroblasts. An outline of the steps: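 uPA levels measured by ELISA at 24 hours in BF4T cultures (bronchial epithelial cells plus dermal fibroblasts) and compared with DMSO; cytotoxicity tracked in parallel cultures by sulforhodamine B staining.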

Read-out in assay [17]: Matrix Metallopeptidase 9 (MMP9), MMP9 (gene 4318)
Put plainly: BSK_BF4T_MMP9: BioMAP Diversity Plus: BF4T Assay for Matrix Metallopeptidase 9 (MMP9) Biomarker Activity (AID 2284276). Conditions: primary human bronchial epithelial cells with fibroblasts. Summed up:
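MMP-9 levels were measured by ELISA after 24 h exposure of bronchial epithelial cell/dermal fibroblast co-cultures, with DMSO as baseline. Parallel cultures were stained with 0.1% SRB after TCA fixation, read at 560 nm, to flag overt cytotoxicity.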

Read-out in assay [18]: Tissue plasminogen activator (tPA), PLAT (gene 5327)
The experiment in a line: BSK_BF4T_tPA: BioMAP Diversity Plus: BF4T Assay for Tissue plasminogen activator (tPA) Biomarker Activity (AID 2284272). Conditions: primary human bronchial epithelial cells with fibroblasts. Summed up: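 tPA level quantified by ELISA at 24 h post-treatment in bronchial epithelial/dermal fibroblast co-cultures, gain of signal scored against DMSO baseline. Parallel cultures stained with 0.1% SRB (560 nm) to flag overt cytotoxicity.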

Read-out in assay [19]: Matrix Metallopeptidase 1 (MMP1), MMP1 (gene 4312)
The experiment in a line: BSK_BF4T_MMP1: BioMAP Diversity Plus: BF4T Assay for Matrix Metallopeptidase 1 (MMP1) Biomarker Activity (AID 2284270). The following applies: primary human bronchial epithelial cells with fibroblasts. An outline of the steps:
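MMP-1 quantified by ELISA in primary human bronchial epithelial/dermal fibroblast co-cultures, 24 hours post-dosing, with DMSO as baseline; parallel sulforhodamine B staining (560 nm) tracks overt cytotoxicity.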

By AC50 is commonly meant the midpoint of the concentration-response curve, whichever way the signal moves.

`FC(F)(F)C(F)(F)C(F)(F)N(C(F)(F)C(F)(F)C(F)(F)F)C(F)(F)C(F)(F)C(F)(F)F`: the result in [1], in assay [2], in assay [3], in [4], in assay [5] and in assay [6] was inactive. Moreover, the result (in assay [7]; in [8]; in assay [9]; in assay [10]; in assay [11]; in the assay with KRT18 (gene 3875)) was inactive. Also, the outcome in assay [12], in [13], in assay [14] and in assay [15] was inactive.
On to `O=C(O)C(F)(F)C(F)(F)C(F)F`, for which the outcome in [1], in [2], in [3], in assay [4], in [5] and in assay [6] was inactive. In addition, the outcome in [16], in [17], in [7], in assay [8], in [9] and in assay [10] was inactive. Moreover, the result (in assay [11]; with KRT18 (gene 3875); in assay [12]; in [13]; in assay [14]; in assay [15]) was inactive.
For `FC(F)(F)C(F)(F)C(F)(F)C(F)(F)C(F)(F)CCI`, the outcome in assay [1], in [2], in assay [3], in assay [4], in [18] and in [5] was inactive. The result in [6], in assay [17], in assay [7], in assay [8], in assay [9] and in [10] was inactive. For the same compound, the outcome (in assay [11]; with KRT18 (gene 3875); in assay [12]; in [13]; in assay [14]; in [15]) was inactive.
As to `O=C(Cl)C(F)(F)C(F)(F)C(F)(F)C(F)(F)C(F)(F)C(F)(F)C(F)(F)C(F)(F)F`, the half-maximal activity concentration (AC50) in [1] was 26 µM (active) and 21.7 µM (active) and 20.3 µM (active); in assay [18], 28 µM (active) and 22.9 µM (active) and 20.9 µM (active); in assay [6], 30 µM (active) and 50.1 µM (active); in assay [16] it was 46 µM (active) and 48 µM (active) and 44.8 µM (active); in assay [7] it was 6.67 µM (active) and 5.95 µM (active) and 19.6 µM (active); in [8], 50.4 µM (active) and 58.6 µM (active) and 57.1 µM (active). Moreover, the AC50 was 48.3 µM (active) and 46.7 µM (active) and 48.2 µM (active) in assay [9]; 30 µM (active) and 43.4 µM (active) and 38.6 µM (active) in assay [10]; 39 µM (active) and 43.6 µM (active) and 45.5 µM (active) in assay [11]; 47.8 µM (active) and 43.9 µM (active) and 46.8 µM (active) in the assay with KRT18 (gene 3875); 55.1 µM (active) and 54.8 µM (active) in [12]; 49.5 µM (active) and 46.4 µM (active) in assay [14]. In addition, the AC50 in assay [15] is 35.9 µM (active) and 46.8 µM (active) and 46.3 µM (active). In addition, the outcome in [2], in assay [3], in assay [4], in assay [5], in assay [6] and in assay [13] was inactive. Further, the outcome in assay [14] was inactive.
As to `O=C(O)C(F)(F)C(F)(F)OC(F)(F)F`, the outcome in assay [1], in assay [2], in assay [3], in [19], in [4] and in assay [5] was inactive. Further, the result in [6], in assay [7], in [8], in assay [9], in [10] and in [11] was inactive. For the same compound, the result (with KRT18 (gene 3875); in [12]; in [13]; in [14]; in assay [15]) was inactive.
